The values below come from PubChem BioAssay (Tox21).

Assay [1] is described as follows: qHTS assay to identify small molecule agonists of the hypoxia (HIF-1) signaling pathway - cell viability counter screen (AID 1224844; calls by dose curve; also: potency is read from the fitted curve at half-maximal effect; nearly all actives have a fitted effect of over 50% in size). In short, it runs like this:
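Cytotoxicity measured by CellTiter-Glo ATP luminescence in the wells also read for beta-lactamase signal. Cells were HRE-bla ME-180 (2,000/well, 0.5% dialyzed FBS), exposed to compounds for 17 h at 37C.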
On the technique in general: Quantitative high-throughput screening tests each substance at several concentrations.

Assay [2] can be described thus: qHTS assay to identify small molecule agonists of H2AX - cell viability counter screen (AID 1224847; calls by dose curve; also: nearly all actives have a fitted effect of over 30% in size; also: potency is read from the fitted curve at half-maximal effect). A digest of the protocol:
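Quantitative HTS viability measurement: CHO-K1 wild-type cells in serum (10% FBS) medium, short 3 hr drug exposure at 37C with 0.76% DMSO, CellTiter-Glo luminescent detection.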

Assay [3] in a line: qHTS RealTime-Glo MT Cell Viability Assay in HepG2 cells - 24 hour (AID 1224867). Also: nearly all actives have a fitted effect of over 50% in size. Also: potency is read from the fitted curve at half-maximal effect. In short, it runs like this:
(§1)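 Cells + NanoLuc/prosubstrate dispensed (600 cells/well) → 5 h at 37 C/5% CO2 → compounds in DMSO transferred → 40 h incubation at 37 C, luminescence read at 0, 8, 16, 24, 32, 40 h.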

A short description of assay [4]: A CellTox Green Cytotoxicity Assay to monitor cytotoxicity in HEK293 cells - 0 hour (AID 1224869). Also: % is scaled to controls: 0 for no effect and ±100 for the full control effect; nearly all actives have a fitted effect of over 50% in size. In short, it runs like this: (§2)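 Fluorescence from a DNA-binding dye excluded by viable cells was measured repeatedly in the same HEK293 wells (600 cells/well) during continuous compound exposure at 37 C. Each assay gives one read point: 0, 8, 16, 24, 32 or 40 h.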
Assay [5] in a line: qHTS RealTime-Glo MT Cell Viability Assay in HepG2 cells - 40 hour (AID 1224870). Also: nearly all actives have a fitted effect of over 50% in size. Also: potency is read from the fitted curve at half-maximal effect. A digest of the protocol: (§3)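 Real-time viability: cells seeded at 600 per well together with NanoLuc and cell-permeant prosubstrate, compounds added after 5 h incubation. Luminescence tracked at 0, 8, 16, 24, 32 and 40 h of exposure.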
A short description of assay [6]: A CellTox Green Cytotoxicity Assay to monitor cytotoxicity in HEK293 cells - 40 hour (AID 1224871). Also: nearly all actives have a fitted effect of over 45% in size. Also: potency is read from the fitted curve at half-maximal effect. A digest of the protocol:
as §2

The nature of assay [7]: A CellTox Green Cytotoxicity Assay to monitor cytotoxicity in HEK293 cells - 24 hour (AID 1224875). Also: nearly all actives have a fitted effect of over 45% in size. Also: potency is read from the fitted curve at half-maximal effect. As to activity change: % is scaled to controls: 0 for no effect and ±100 for the full control effect. In short, it runs like this: as §2
The nature of assay [8]: A CellTox Green Cytotoxicity Assay to monitor cytotoxicity in HepG2 cells - 16 hour (AID 1224876). Also: nearly all actives have a fitted effect of over 45% in size. Also: potency is read from the fitted curve at half-maximal effect. In short, it runs like this: (§4)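 Real-time cytotoxicity: fluorescence of a cell-impermeant cyanine dye binding DNA of dead HepG2 cells, measured repeatedly (0–40 h) during compound exposure at 37 C. Cells seeded 600/well with reagent, dosed after 5 h.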
Assay [9] can be described thus: qHTS RealTime-Glo MT Cell Viability Assay in HepG2 cells - 32 hour (AID 1224877). Also: nearly all actives have a fitted effect of over 55% in size. Also: potency is read from the fitted curve at half-maximal effect. A digest of the protocol: as §1
The nature of assay [10]: A CellTox Green Cytotoxicity Assay to monitor cytotoxicity in HepG2 cells - 24 hour (AID 1224878). Also: nearly all actives have a fitted effect of over 45% in size. Also: potency is read from the fitted curve at half-maximal effect. As to Cytotoxicity: % is scaled to controls: 0 for no effect and ±100 for the full control effect. In short, it runs like this: as §4
Assay [11] can be described thus: A CellTox Green Cytotoxicity Assay to monitor cytotoxicity in HepG2 cells - 40 hour (AID 1224879). Also: nearly all actives have a fitted effect of over 40% in size. Also: potency is read from the fitted curve at half-maximal effect. In short, it runs like this: as §4
Assay [12] can be described thus: qHTS assay to identify small molecule antagonists of the estrogen related receptor (ERR) signaling pathway from Tox21 library (AID 1224848). In short, it runs like this: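 ERR cell line, 2,000 cells/well. 6 h settle, then compound (DMSO) added; 18 h at 37 C; ONE-Glo luminescence after 30 min RT.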
Assay [13] is described as follows: qHTS assay to identify small molecule agonists of the estrogen related receptor (ERR) signaling pathway from Tox21 library (AID 1224849; calls by dose curve; also: % is scaled to controls: 0 for no effect and ±100 for the full control effect; nearly all actives have a fitted effect of over 15% in size). The note with it: ERR reporter cell line, ONE-Glo luciferase, 18 h; at 92.4 µM (top of the series) unless noted. A digest of the protocol: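 Luminescent agonist read-out (One-Glo, 30-minute room-temperature incubation) following 18-hour compound treatment at 37 C of the ERR cell line, which had been plated 6 hours before dosing.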

Assay [14] is described as follows: qHTS RealTime-Glo MT Cell Viability Assay in HEK293 cells - 32 hour (AID 1224868). Also: nearly all actives have a fitted effect of over 50% in size. Also: potency is read from the fitted curve at half-maximal effect. A digest of the protocol: (§5)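 Tox21 10K qHTS, HEK293, 600 cells/well, RealTime-Glo reagent co-dispensed with cells; 5 h preincubation, compound by pintool, 37 C, luminescence at 0–40 h.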
The nature of assay [15]: qHTS RealTime-Glo MT Cell Viability Assay in HEK293 cells - 16 hour (AID 1224872). Also: nearly all actives have a fitted effect of over 50% in size. Also: potency is read from the fitted curve at half-maximal effect. In short, it runs like this:
as §5

A short description of assay [16]: qHTS RealTime-Glo MT Cell Viability Assay in HepG2 cells - 8 hour (AID 1224873). Also: nearly all actives have a fitted effect of over 55% in size. Also: potency is read from the fitted curve at half-maximal effect. In short, it runs like this: as §3
Assay [17] in a line: qHTS RealTime-Glo MT Cell Viability Assay in HEK293 cells - 0 hour (AID 1224880). In short, it runs like this: (§6)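 Luminescence, which tracks viable cell number through reduction of the prosubstrate to a NanoLuc substrate, was read over continuous 37 C culture. Cells (600/well) were premixed with reagent and rested 5 h before 23 nL of compound in DMSO was pinned.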
The nature of assay [18]: qHTS assay to identify small molecule agonists of H2AX (AID 1224845; active = well fitted activation curve with a large enough effect in the signal ratio in the repeat runs, not every such curve was filed as active; the % refers to the signal ratio; also: % is scaled to controls: 0 for no effect and ±100 for the full control effect). In short, it runs like this:
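Phospho-H2AX Ser139 measured by HTRF (ex 320 nm; em 665 and 620 nm) after 24 hr antibody incubation. Compounds, 15 concentrations, 0.76% DMSO, were applied to CHO-K1 cells for 3hr at 37C before lysis.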

Assay [19] in a line: qHTS assay to identify small molecule agonists of the hypoxia (HIF-1) signaling pathway (AID 1224846; active = well fitted activation curve with a large enough effect in the signal ratio in the repeat runs, not every such curve was filed as active; the % refers to the signal ratio; also: % is scaled to controls: 0 for no effect and ±100 for the full control effect). In short, it runs like this:
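Compounds added to ME-180 cells carrying hypoxia-response-element beta-lactamase reporter (0.5% dialyzed FBS, 5 h preplating), 17 h at 37C; agonist activity detected by CCF4-AM B/G FRET read-out.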

Assay [20] can be described thus: qHTS RealTime-Glo MT Cell Viability Assay in HEK293 cells - 40 hour (AID 1224874). Also: nearly all actives have a fitted effect of over 50% in size. Also: potency is read from the fitted curve at half-maximal effect. The note with it: RealTime-Glo luminescence; max response: active compounds read low. In short, it runs like this: as §6

Molecules are shown by their SMILES. A number with no mark means an inactive call. Results filed as inconclusive are left out. Active and inactive are the calls of the source. Unless noted, calls follow the shape of the dose curve; as a rule, active = well fitted curve in the direction sought with a large enough effect in the repeat runs; inconclusive = weak or mixed curves; inactive = no such curve, though single readings can be large; an effect the other way counts as inactive or inconclusive.

Turning to `CC(=O)[O-].CC(=O)[O-].[Hg+2]`, the Potency in assay [1] was 3.47 µM (active); in [2], 6.35 µM (active); in assay [3], 2.19 µM (active); in assay [5], 2.45 µM (active); in assay [6] it was 5.49 µM (active); in assay [7], 21.9 µM (active). Besides, the Potency was 2.75 µM (active) in assay [8], 2.19 µM (active) in assay [9], 2.19 µM (active) in assay [10] and 1.55 µM (active) in assay [11]. Besides, the Potency entry in assay [4] is “inactive”.

In the case of `S=C(SSC(=S)N1CCCCC1)N1CCCCC1`, the Potency in assay [1] was 0.338 µM (active); in [12], 0.473 µM (active); in [14], 15.1 µM (active); in [5], 0.213 µM (active); in [6], 0.151 µM (active); in assay [15], 16.9 µM (active). Also, the Potency in assay [16] was 26.8 µM (active); in [9] it was 0.213 µM (active); in assay [11], 0.169 µM (active). Also, the activity change, positive = activation in assay [13] was -70.7% [at 42.5 µM]. In addition, the Potency result in [4], in assay [7] and in assay [17] was “inactive” each time.

`CC(Cl)CN(C)C` (centres undefined): the Potency result in [18], in assay [2], in [3], in assay [4], in assay [5] and in assay [16] was “inactive” in each case. The Potency result in [8], in [9], in assay [10] and in assay [11] was “inactive” throughout. In assay [19], the result was inactive.

Regarding `O=[N+]([O-])c1cc([N+](=O)[O-])c2ccccc2c1`, the Potency result in assay [18], in [2], in assay [14], in assay [5], in assay [15] and in assay [8] was “inactive” throughout. The Potency result in [11] and in [17] was “inactive” each time. Moreover, in assay [19], the result was inactive. Besides, the activity change, positive = activation in [13] was -17.9%. Besides, in assay [20], the max response is 4.65%.

`CCCCCCCCc1ccc(O)cc1`: the Potency was 39.1 µM (active) in [1]; 25.5 µM (active) in assay [2]; 5.53 µM (active) in assay [14]; 4.39 µM (active) in assay [15]; 17.5 µM (active) in assay [7]; 38 µM (active) in [8]. Besides, the Potency in assay [10] and in assay [11] was 19.6 µM (active) in each case.

`Clc1ccc(C(Cl)(Cl)Cl)c(Cl)c1`: the Potency result in assay [18], in [2], in assay [3], in [4], in [5] and in assay [16] was “inactive” throughout. The Potency result in assay [8], in assay [9] and in assay [17] was “inactive” throughout. Also, the Potency in assay [12] is 61.6 µM (active). The activity change, positive = activation in assay [13] is -45.2%.

Regarding `Oc1ccc(C(=C(Cl)Cl)c2ccc(O)cc2)cc1`, the Potency entry in assay [18], in [3], in [5], in assay [6], in [16] and in assay [7] was “inactive” throughout. Moreover, the Potency entry in assay [9], in [10], in [11] and in assay [17] was “inactive” in each case. The Potency in assay [12] is 34.3 µM (active); in assay [14] it was 43.6 µM (active); in assay [15], 43.6 µM (active); in [20], 43.6 µM (active). In assay [13], the activity change, positive = activation was -44.3%.

Regarding `Oc1c(Br)c(Br)c(Br)c(Br)c1Br`, the figures for the Potency in assay [1] and in assay [2] were 43.9 µM (active) and 80.5 µM (active), respectively. Also, the Potency entry in assay [3], in [5], in assay [16], in assay [7], in assay [8] and in assay [9] was “inactive” each time. For the same compound, the Potency result in assay [10], in assay [11] and in [17] was “inactive” throughout.

On to `CC(=O)[O-].[Tl+]`, for which the outcome in assay [19] was inactive. The Potency entry in assay [2], in assay [3], in assay [4], in assay [5], in assay [15] and in assay [16] was “inactive” in each case. Besides, the Potency result in assay [7], in assay [8], in assay [9], in [10], in assay [11] and in assay [17] was “inactive” in each case.
